# In PubChem BioAssay AID2685 (National Center for Advancing Translational Sciences (NCATS), 2010):
# Hit rate of the full screen: of about 320,000 compounds, about 2,100 (0.66%) were called active. Another 53% or so got no clear call; they are omitted. Calls follow the shape of the dose curve; as a rule, active = well fitted inhibition curve with a large enough effect in the signal ratio, with a control signal flat (not every such curve was filed as active); inconclusive = small, poorly fitted or top-dose-only effect, or effect the other way, or a change in a side signal; inactive = flat fitted curve, though single readings scatter; the % refers to the signal ratio. Many of the other results were omitted from the sample, so actives are more common in it than they were.
# Assay: qHTS Assay for Lipid Storage Modulators in Drosophila S3 Cells;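 as to cell number change: cells counted by Cell Tracker Red CMTPX staining in the red channel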; as to lipid storage change, negative = inhibition: % is scaled to controls: 0 for no effect and ±100 for the full control effect
# Details: BODIPY lipid droplet fluorescence, 18-24 h, cells fed with added oleic acid; cell number change: measured here: cell count max response; series mostly up to 46.1 µM
# Summary of the method: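 Laser-scanning cytometry quantifies lipid droplet accumulation (500–530 nm total intensity; droplet/cell object ratio) in oleic acid-fed (400 uM added) Drosophila S3 cells treated with a concentration series. 20 uM Triacsin C defined 100% inhibition.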
# Potency is read from the fitted curve at half-maximal effect.
SMILES,Potency,cell number change,"lipid storage change, negative = inhibition"
Cc1cc(Cl)ccc1NC(=S)NCc1ccco1,inactive,-9.3%,–
Cc1ccnc(NC(=O)c2ccc(Br)s2)c1,inactive,12.2%,–
CC(C)c1ccc(S(=O)(=O)N2CCN(C(=O)C3CC3C)CC2)cc1 (stereo not given),–,13.5%,9.88% [at 0.0737 µM] (inactive)
C(=N\Nc1ccc(-n2ccnc2)nn1)/c1ccccc1,inactive,–,–
CC(C)(C)OC(=O)NC(Cc1ccccc1)C(=O)NCCCC(=O)O (stereo not given),inactive,-14.4%,–
CCOc1c(CNc2nnnn2C)cccc1OC,inactive,15.4%,–
CCC(Sc1ccc(C(=O)O)cc1)C(=O)O (stereo not given),inactive,22.4%,–
N#C/C(=C\c1ccc([N+](=O)[O-])o1)c1nc2ccccc2[nH]1,4.11 µM (active),-21.1%,–
CCOc1cccc(C(=O)Nc2ccc3ccccc3c2)c1,inactive,17.9%,–
O=C1NC2(CCCCC2)Cc2ccccc21,inactive,2.36%,–
COc1ccc(CSc2nnc(CNS(C)(=O)=O)o2)cc1,inactive,8.09%,–
CCCc1cc(=O)oc2cc(C)cc(OCC(=O)NCc3ccncc3)c12,inactive,4.58%,–
CCC(=O)Oc1ccc2oc(=O)cc(C)c2c1,inactive,-1.41%,–
COc1ccc(OC)c(CNC(=O)C(C)n2nc(C)c3c(C)n(-c4ccccc4)nc3c2=O)c1 (stereo not given),inactive,-28%,–
Cc1ccccc1-n1c(C)n[nH]c1=S,inactive,1.24%,–
CCc1ccc(NC(=O)c2ccc(NC(=O)C3CCCO3)cc2)cc1 (stereo not given),inactive,8.55%,–
Cc1ccc2c(COC(=O)c3ccccc3Br)cc(=O)oc2c1,inactive,8.73%,–
O=C1C(=O)N(CCN2CCOCC2)C(c2cccnc2)/C1=C(/O)c1ccccc1 (stereo not given),inactive,0.678%,–
O=C(CCN1C(=O)/C(=C/c2ccccc2)SC1=S)N[C@@H](CO)Cc1ccccc1,inactive,-19.2%,–
Cc1cccc(-c2nc3sc(C)cc3c(=O)o2)c1,inactive,1.66%,–
C1CCC(Nc2nc3nonc3nc2N2CCSCC2)C1,inactive,-7.42%,–
COC(=O)c1ccc(Cl)c(NC(=O)CN2CCN(Cc3ccccc3)CC2)c1,inactive,2.04%,–
Cc1ccc(C(=O)C[n+]2cccc(C(N)=O)c2)cc1,inactive,8.69%,–
CN1CCc2nc(NC(=O)c3cccc(S(=O)(=O)N4CCc5ccccc54)c3)sc2C1,inactive,12.6%,–
c1cnc(N2CCN(c3ccc4ccccc4n3)CC2)nc1,0.651 µM (active),23.8%,–

SMILES,Potency,cell number change,"lipid storage change, negative = inhibition"
CCc1ccc(N(CC(=O)O)S(=O)(=O)c2c(C)noc2C)cc1,inactive,7.92%,–
CCOc1ccccc1NC(=O)CSc1nnc(CCC(=O)Nc2ccccc2F)n1C,inactive,-0.293%,–
O=C1C=C(NCCN2CCOCC2)C(=O)c2cnccc21,11.6 µM (active),-9.98%,–
O=C(Cn1cc[n+](CC(=O)c2ccc(Cl)cc2Cl)c1)c1ccc(Cl)cc1Cl,inactive,-3.27%,–
CN(c1ccccc1)S(=O)(=O)c1cccc(NC(=O)CSc2nnc(C3CC3)n2C)c1,23.1 µM (active),4.1%,–
Cc1ccccc1-c1nnc(SCC(=O)N2CCCC2)o1,inactive,9.17%,–
COc1ccc(NC(=O)Cc2ccccc2)cc1,inactive,-1.56%,–
CNC(=S)N(CCCn1ccnc1)Cc1c(F)cccc1Cl,3.26 µM (active),21.2%,–
CC(=O)NCCC1CCN(C(=O)C2CCC(=O)N(C3CCCC3)C2)CC1 (stereo not given),inactive,0.283%,–
Cc1c(Br)cc(C(=O)O)c(C)c1C,25.9 µM (active),-29.4%,–
CCOC(=O)N1CCN(C(=O)c2ccc3c(=O)n(CCOC)c(=O)[nH]c3c2)CC1,inactive,1.58%,–
Cn1c(Sc2ccc(C(=O)O)cc2[N+](=O)[O-])nnc1-c1ccccc1,inactive,9.56%,–
COc1ccc(NC(=O)C2C3C=CC4(O3)C2C(=O)N(CCN2CCCCC2C)C4C(=O)NC2CCCC(C)C2C)cc1 (stereo not given),inactive,-11.9%,–
COC(=O)[C@H]1C2CCC(C(=O)OC)(CC2)[C@H]1C(=O)OC,1.3 µM (active),-5.5%,–
CCCCn1c(=O)[nH]c(=O)c2c1nc(-c1cccc(OC)c1)n2C,inactive,-6.05%,–
Brc1ccccc1CN1CCC(N2CCCCC2)CC1,inactive,-5.87%,–
CC(=O)N(Cc1ccco1)C1(C(=O)NC2CCCC2)CCCCC1,14.6 µM (active),3.24%,–
O=C(c1ccccc1Oc1ccccc1)N1CCN(c2ccc(F)cc2)CC1,inactive,14.1%,–
Cc1ccc(S(=O)(=O)N/N=c2\oc3ccccc3cc2C(=O)Nc2cccc(C)c2)cc1,inactive,-24.3%,–
COc1ccc(C(=O)Nc2ccccc2N2CCN(C(=O)c3ccccc3)CC2)cc1Br,14.6 µM (active),-6.04%,–
Cc1ccc(C)c(NC(=O)CSc2nc(C)cc(C)c2C#N)c1,inactive,-1.26%,–
COc1ccc(C(C)=O)cc1CN1C(=O)NC2(CCCCCCC2)C1=O,inactive,6.34%,–
COc1ccc(/C=N/NC(=O)C(O)(c2ccccc2)c2ccccc2)cc1OC,inactive,3.71%,–
CC(C)(C)C1CCC2(CC1)SCC(=O)N2c1ccccc1 (stereo not given),inactive,-2.85%,–
COc1ccc(C(CC(=O)O)NS(=O)(=O)c2ccc(C)cc2)cc1 (stereo not given),2.91 µM (active),9.41%,–

SMILES,Potency,cell number change,"lipid storage change, negative = inhibition"
Cc1ccc(NC(=O)C2CCN(S(C)(=O)=O)CC2)cc1C,6.51 µM (active),–,–
CN(C)S(=O)(=O)c1ccc(C(=O)Nc2ccc(S(=O)(=O)NC3=NCCCCC3)cc2)cc1,inactive,–,–
CCC(C)(C)NC(=O)C(c1ccccc1Cl)N(C(=O)CCC(=O)Nc1cc(C)on1)C1CC1 (stereo not given),inactive,10.4%,–
Cc1cc(C)nc(N2CCC(C(=O)NC3CC3)CC2)n1,0.58 µM (active),11.7%,–
CCc1ccc(NC(=O)C2=CC(c3ccc(OC)cc3)=NS(=O)(=O)N2C)cc1,10.3 µM (active),-11.3%,–
O=C(CCCCCNC(=O)N1CCn2c1nc1ccccc12)N[C@@H](C(=O)O)c1ccccc1,inactive,-11.9%,–
O=C(O)c1cc(-c2cccnc2)nc2ccc(Br)cc12,inactive,9.56%,–
COc1ccc(Br)cc1S(=O)(=O)NCCCN1CCOCC1,inactive,–,–
N=c1oc2ccccc2cc1C(=O)Nc1ccccc1,inactive,8.78%,–
CCOC(=O)c1c(C)nc(-c2ccccc2)nc1N,inactive,1.72%,–
COc1ccccc1NC(=O)C1=C(C)Nc2nc(CCCO)nn2C1c1ccc2c(c1)OCO2 (stereo not given),inactive,-2.99%,–
COC(=O)C1(C(C[N+](=O)[O-])c2ccco2)C(=O)NCC1c1ccccc1 (stereo not given),inactive,–,–
COc1nn(CC(=O)N2N=C(C)CC2(O)C(F)(F)F)cc1[N+](=O)[O-] (stereo not given),inactive,11.8%,–
Cc1nc(CS(=O)(=O)c2ccccc2)cc(Sc2ccc(Cl)cc2)n1,inactive,–,–
O=C1C(NS(=O)(=O)c2cccs2)=C(N2CCOCC2)C(=O)c2ccccc21,inactive,-7.78%,–
OC[C@H]1O[C@@H](O[C@@H]2[C@@H](CO)O[C@@](O)(CO)[C@H]2O)[C@H](O)[C@@H](O)[C@H]1O,inactive,–,–
O=[N+]([O-])c1ccc(-c2ccc(/C=N/Nc3nc(NCc4ccccc4)nc(N4CCOCC4)n3)o2)cc1,18.4 µM (active),14.1%,–
Cc1nc2ccc(NS(=O)(=O)c3ccc(F)cc3)cc2s1,inactive,20%,–
COc1ccc(CC(=O)Nc2cccc(S(=O)(=O)N3CCCCCC3)c2)cc1OC,20.6 µM (active),-6.09%,–
CC(C)c1nc2sc3c(=O)[nH]c(=S)[nH]c3c2c2c1CCC2,20.6 µM (active),5.1%,–
Cn1c(Cn2c(=O)sc3ccccc32)nnc1SCC(=O)N1CCOCC1,inactive,7.25%,–
CCOc1ccc(NC(=O)CSc2nc(N3CCOCC3)nc(N3CCOCC3)n2)cc1,inactive,4.32%,–
NS(=O)(=O)c1ccc(CNC(=O)c2cc(=O)c3cc(Cl)ccc3o2)cc1,inactive,-18%,–
COc1ccc(S(=O)(=O)N(C)c2ccc(C(=O)N3CCCCC3)cc2)cc1,inactive,–,–
CC(C)(C)c1ccc(C(=O)NCC(=O)N2CCCCCC2)cc1,inactive,5.65%,–

SMILES,Potency,cell number change,"lipid storage change, negative = inhibition"
CC(C)[C@H](NC(=O)c1ccco1)C(=O)NCc1ccccc1,inactive,17.1%,–
Cc1ccc(-c2c(C(=O)N/N=C/c3ccco3)nnn2-c2nonc2N)cc1,inactive,-15%,–
Cc1ccc(N(CC(O)CN2CCCCC2)S(=O)(=O)c2ccccc2)cc1 (stereo not given),inactive,-15.7%,–
O=C(O)c1ccccc1C(=O)N1CCN(c2ccccc2)CC1,inactive,0.845%,–
COc1ccc(OC)c(C(=O)CSc2nnc(Cc3cccs3)n2C)c1,inactive,-18.3%,–
CCCOc1ccc(S(=O)(=O)NNC(=O)c2cc3ccccc3o2)cc1,inactive,-21.5%,–
O=C(CCCc1ccccc1)N1CCc2ccccc21,inactive,4.72%,–
O=C(O)CCCCCNc1nc2ncn(Cc3ccccc3)c2c(=O)[nH]1,32.6 µM (active),-20%,–
Cc1ccc(S(=O)(=O)N(C)c2ccc(C(=O)NCC(c3ccco3)N(C)C)cc2)cc1 (stereo not given),1.64 µM (active),-16.7%,–
COc1ccc(/C=N/NC(=O)CCN2CCCCC2c2cccnc2)cc1Cn1cc([N+](=O)[O-])cn1 (stereo not given),inactive,-16.7%,–
CC1Cc2ccccc2N1C(=O)CNCCCN(C)C (stereo not given),20.6 µM (active),-0.87%,–
O=C(COC(=O)Cc1ccccc1F)Nc1cc(S(=O)(=O)N2CCOCC2)ccc1N1CCCC1,inactive,0.15%,–
Cc1ccsc1/C=C/c1n[nH]c(=O)c(C#N)c1C,inactive,22.2%,–
COc1cccc(NC(=O)[C@@H]2CCCN2C(=O)[C@@H]2Cc3ccccc3CN2C(=O)OC(C)(C)C)c1,inactive,-9.43%,–
CN(C)C(=O)C(NC(=O)c1ccccc1)=C(Cl)Cl,inactive,–,–
COC(=O)c1ccc(COc2ccc(C=O)cc2)o1,inactive,-4.2%,–
Cc1ccc(S(=O)(=O)CC(=O)Nc2ncc([N+](=O)[O-])s2)cc1,inactive,-14.4%,–
C=CCn1c(-c2cccc(OC)c2OC)n[nH]c1=S,–,6.07%,16.6% [at 9.22 µM] (inactive)
CCN(C(=O)COC(=O)COc1ccc2c(C)cc(=O)oc2c1)C1CCS(=O)(=O)C1 (stereo not given),0.0461 µM (active),-49.7%,–
Cc1ccc(-c2c(C(=O)N/N=C/c3cccs3)nnn2-c2nonc2N)cc1,inactive,-27.4%,–
Cc1ccc2nc3c(c(Nc4ccccc4)c2c1)CCC3,inactive,–,–
CC(C)(C)NC(=O)C1CC(=O)N(CCc2ccc(F)cc2)C1 (stereo not given),inactive,23%,–
COc1ccc(C(c2nnnn2C(C)(C)C)N2CCN(C(=O)c3ccco3)CC2)cc1 (stereo not given),inactive,15.4%,–
CC1CCN(Cc2cc(=O)oc3ccc4ccccc4c23)CC1,inactive,16.9%,–
COc1ccccc1N(CC(=O)Nc1ccc(Cc2ccncc2)cc1)S(=O)(=O)c1ccccc1,7.31 µM (active),27.6%,–
